Laboratory results as given in PMC5540273 (PLoS ONE, 2017).

Test system: MAP3K1
Settings: concentration: 1 μM, replicates: in singlicate; n = 1
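Note: KINOMEscan kinase panel screen.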

In order of falling “%Inh” value:
1. NC(=O)c1sc(-n2cnc3ccccc32)cc1OCc1ccccc1F [GSK1024306]  59%
2. Nc1nc(-c2ccc3c(N)n[nH]c3c2)cc(N2CCC[C@@H](C(=O)Nc3ccccc3)C2)n1.O=C(O)C(F)(F)F.O=C(O)C(F)(F)F [GSK2288359]  15%
3. Nc1nc(-c2ccccn2)c(-c2ccnc3ccccc23)s1 [GW548057]  10%
4. CN1c2ccc(-c3ccc(C(=O)NCCO)cc3)cc2-c2[nH]ncc2S1(=O)=O  9%
5. Oc1ccc2ncnc(Nc3ccc(OCc4ccccc4)cc3)c2c1 [GI262866]  5%
6. FC(F)(F)c1ccc(-c2cc(-c3c[nH]nc3-c3ccccn3)ccn2)cc1 [GW599550]  5%
7. Cn1cc(-c2ccc3c(c2)CCN3C(=O)Cc2cccc(C(F)(F)F)c2)c2c(N)ncnc21 [GSK2606414]  3%
8. CS(=O)(=O)CCNCc1nc(-c2ccc3ncnc(Nc4ccc(OCc5cccc(F)c5)c(Cl)c4)c3c2)cs1.Cl [GW583340]  0%
9. Cc1ccc(O)cc1Nc1cc(C(F)(F)F)nc2ccc(-c3ccncc3)cc12 [GW630823]  0%

Test system: MAP3K2
Settings: concentration: 1 μM, replicates: in singlicate; n = 1

In order of rising “%Inh” value:
1. CNc1nccc(-c2c(-c3ccc(F)cc3)ncn2C2CCN(C)CC2)n1 [SB-222903]  0%
2. CN1CCC(n2cnc(-c3ccc(F)cc3)c2-c2ccnc(NC3CCNCC3)n2)CC1 [SB-229482]  0%
3. Fc1ccc(-c2ncn(CCCNCc3ccccc3)c2-c2ccncc2)cc1  0%
4. Cc1ccc(NC(=O)c2cccc(C#N)c2)cc1-c1ccc(C(=O)Nc2ccncc2)cc1 [GSK1398463]  0%
5. O=C(c1ccc(-c2cc(-c3c[nH]nc3-c3ccccn3)ccn2)cc1)N1CCCC1 [GW792479]  0%
6. Cl.c1ccc(Cn2ccc3cc(Nc4ncnc5ccccc45)ccc32)cc1 [GW275568]  0%
7. CS(=O)(=O)CCNCc1ccc(-c2ccc3ncnc(Nc4ccc(OCc5ccccc5)c(Cl)c4)c3c2)o1.Cl [GW574783]  0%
8. CC(C)(C)OC(=O)NC1CCCN(c2cc(-c3ccc4c(N)n[nH]c4c3)nc(N)n2)C1 (stereo not drawn) [GSK2286096]  0%
9. Cl.c1ccc(Cn2ncc3cc(Nc4ncnc5ccccc45)ccc32)cc1 [GW273749]  0%
10. CCc1nc(-c2cccc(N(C)S(=O)(=O)c3ccccc3)c2)c(-c2ccnc(Nc3ccc(N4CCN(C(C)=O)CC4)nc3)n2)s1 [GSK1645895]  0%
11. Cc1ccc(C)c(NC(=O)NCCNc2ccnc(Nc3ccc(F)cc3)n2)c1 [GSK1379878]  0%
12. Cc1cccc(-c2nc(Nc3ccc4[nH]nnc4c3)c3ccccc3n2)n1 [GW867587]  0%
13. COc1ccc(Nc2nccc(N3CCC(NC(=O)c4cccc(NC(C)=O)c4)C3)n2)cc1 (stereo not drawn) [GSK1379732]  0%
14. CSc1ccc(NC2=C(c3ccccc3Cl)C(=O)NC2=O)cc1 [SB-342411]  0%
15. C[C@@H]1CCN(C(=O)CO)C[C@@H]1N(C)c1ncnc2[nH]ccc12  0%
16. COc1ccc(-c2oc3ncnc(N)c3c2-c2ccc(OC)cc2)cc1 [SB-589132]  0%
17. COC(=O)c1c(-c2ccccc2)c2cc(Cl)ccc2c(=O)n1Cc1ccc(S(C)(=O)=O)cc1  0%
18. O=C(Nc1ccccc1F)NC1CCN(c2ccnc(Nc3ccc(F)cc3)n2)C1 (stereo not drawn) [GSK1379722]  1%
19. CSc1nn2c(=O)cc(N3CCOCC3)nc2n1Cc1cccc(Cl)c1Cl [GSK2347225]  1%
20. COc1ccc(NC(=O)c2ccc(-c3cc(-c4nnc(C)o4)ccc3C)cc2)cc1 [GW595885]  1%
21. Clc1cc(Nc2ncnc3cc[nH]c23)ccc1OCc1ccccn1  2%
22. CNc1nccc(-c2c(-c3ccc(F)cc3)ncn2CCCN2CCOCC2)n1 [SB-222516]  5%
23. CCn1c(-c2ccncc2)nc2cnccc21 [SB-735216]  6%
24. N#Cc1ccc(Oc2ccc(Nc3ncnc4cc[nH]c34)cc2Cl)cc1  9%
25. CC(=O)Nc1n[nH]c2ncc(-c3ccccc3)cc12 [SB-548492]  16%
26. CCC(CC)(CC)n1cnc2c(N)ncnc21 [SKF-97620]  40%
27. Cc1cc(N2CCC(NS(=O)(=O)c3ccc(F)cc3)CC2)nc(Nc2cccc(C#N)c2)n1.O=C(O)C(F)(F)F [GSK1653537]  60%
